Records with an inconclusive call do not appear. Values without a mark were called inactive. Calls of active or inactive are those of the source. Calls follow the shape of the dose curve; as a rule, active = well fitted inhibition curve with a large enough effect in the signal ratio in the repeat runs (not every such curve was filed as active); inconclusive = weak or mixed curves, or effect the other way; inactive = flat fitted curve, though single readings scatter; the % refers to the signal ratio.
Test: cAMP Responsive Elements (CRE) small molecule antagonists, cell-based qHTS assay (AID 1963591)
Details: CRE-bla HEK293T, beta-lactamase FRET ratio; series mostly up to 92.4 µM; activity change, negative = inhibition: at the top concentration
Source text: U.S. Tox21 Program National Center for Advancing Translational Sciences [NCATS] Division of Preclinical Innovation [DPI] U.S. Environmental Protection Agency [EPA] National Institutes of Environmental Health Sciences [NIEHS] National Toxicology Program [NTP] U.S. Food and Drug Administration [FDA] Tox21 Assay Overview: CREB (cyclic-AMP Responsive Element Binding Protein) is a cellular transcription factor. It binds to certain DNA sequences called cAMP Responsive Elements (CRE) and regulates the transcription of the genes. […] This cell line can be used to find agonists/antagonists of the cyclic AMP signaling pathway. The activation of the report gene under culture conditions can be detected by fluorescence intensity. This cell line has been used to screen the Tox21 10K compound library to […].
Tox21 Assay Protocol Summary: CRE-bla Hek 293T cells were suspended in assay medium (DMEM containing 10% dialyzed FBS, 0.1 mM NEAA, 1 mM sodium pyruvate and 25 mM HEPES) and dispensed at 2,000 cells/4 uL /well into 1536-well black wall/clear bottom plates using a Multidrop Combi (ThermoFisher Scientific, Waltham, MA) dispenser. After the assay plates were incubated at 37 C/5% CO2 for 18 hrs, 23 nL of compounds dissolved in DMSO, positive controls or DMSO only was transferred to the assay plate by a pintool workstation (Kalypsys, San Diego, CA), followed by addition of 1 […] uL of 1.25uM NKH477 (0.25 uM as final concentration) in assay medium using a Flying Reagent Dispenser (Aurora Discovery, San Diego, CA). The plates were incubated at 37 C and 5% CO2 for 3 hrs. Then 1 uL of LiveBLAzer B/G FRET substrate (Invitrogen, Carlsbad, CA) was added to each well using Bioraptr Flying Reagent Dispenser (FRD, Aurora Discovery, San Diego, CA). The plates were incubated at room temperature for 2 h.
% is scaled to controls: 0 for no effect and ±100 for the full control effect; potency is read from the fitted curve at half-maximal effect.

Question: Which “activity change, negative = inhibition” value does the source give for `O=[N+]([O-])c1ccc(Cl)c(Cl)c1Cl` here?
Answer: The value was -0.832%.

Question: With `CCc1cc(OC)c(C[C@H](C)N)cc1OC` as the molecule, how does the “activity change, negative = inhibition” value read?
Answer: Its value is -10.4%.

Question: With `CC(C)NCC(O)c1ccccc1Cl` (stereo not given) as the molecule, how does the “activity change, negative = inhibition” value read?
Answer: The value was 18.2% [at 42.4 µM].

Question: With `O=S1(=O)OCCO1` as the molecule, how does the “activity change, negative = inhibition” value read?
Answer: The value was -1.56%.

Question: Which “activity change, negative = inhibition” value does the source give for `CCCCn1cc[n+](C)c1` (tested in a mixture with another compound) here?
Answer: The value was 1.61%.

Question: For `CC(C)(C)NCC(O)c1cc(Cl)c(N)c(Cl)c1` (stereo not given), which “activity change, negative = inhibition” value is on record?
Answer: The value was 18.4% [at 42.4 µM].

Question: With `CCCCCCBr` as the molecule, how does the “activity change, negative = inhibition” value read?
Answer: The value was 2.09%.

Question: Which “activity change, negative = inhibition” value does the source give for `CS(=O)(=O)c1cc(C(F)(F)F)ccc1C(=O)c1cnoc1C1CC1` here?
Answer: The value was 13.3%.

Question: For `CC(=O)Nc1cc([As](=O)(O)O)ccc1O`, which “activity change, negative = inhibition” value is on record?
Answer: The value was 1.73% [at 42.4 µM].

Question: For `CC(Cc1ccccc1)N(C)Cc1ccco1` (stereo not given), which “activity change, negative = inhibition” value is on record?
Answer: The value was 0.723% [at 42.4 µM].

Question: For `CC(C)=CC1C(C(=O)OCc2coc(Cc3ccccc3)c2)C1(C)C` (stereo not given), which “activity change, negative = inhibition” value is on record?
Answer: The value was -14.3%.

Question: Which “activity change, negative = inhibition” value does the source give for `CC(C)CCCCCCCOC(=O)c1ccccc1C(=O)OCCCCCCCC(C)C` here?
Answer: The value was -13.9%.

Question: With `C=CCC1(C(C)CC)C(=O)NC(=O)NC1=O` (stereo not given) as the molecule, how does the “activity change, negative = inhibition” value read?
Answer: The value was -0.537% [at 42.4 µM].

Question: With `COP(=O)(OC)OC(Br)C(Cl)(Cl)Br` (stereo not given) as the molecule, how does the Potency read?
Answer: Its Potency is “inactive”.

Question: With `COC1CC(=C(c2cccs2)c2cccs2)C[N+](C)(C)C1` (stereo not given) as the molecule, how does the “activity change, negative = inhibition” value read?
Answer: Its value is -0.34% [at 42.4 µM].

Question: With `COc1ccc(C=O)cc1O` as the molecule, how does the “activity change, negative = inhibition” value read?
Answer: The value was -6.32%.

Question: With `CN1CCN(C(=O)O[C@H]2c3nccnc3C(=O)N2c2ccc(Cl)cn2)CC1` as the molecule, how does the “activity change, negative = inhibition” value read?
Answer: Its value is 13.1% [at 42.4 µM].

Question: Which “activity change, negative = inhibition” value does the source give for `C[N+]1(CCF)[C@@H]2CC[C@H]1CC(OC(=O)C(O)(c1ccccc1)c1ccccc1)C2` (stereo not given in full) here?
Answer: The value was -8.46% [at 42.4 µM].

Question: For `O=C1c2ccccc2C(=O)C1C(=O)C(c1ccccc1)c1ccccc1`, which “activity change, negative = inhibition” value is on record?
Answer: The value was -15.7% [at 42.4 µM].

Question: Which “activity change, negative = inhibition” value does the source give for `CSSC` here?
Answer: The value was -10.1%.

Question: With `N#CC(C#N)=C(C#N)C#N` as the molecule, how does the “activity change, negative = inhibition” value read?
Answer: The value was -0.195%.

Question: With `CON(C)C(=O)Nc1ccc(Br)c(Cl)c1` as the molecule, how does the “activity change, negative = inhibition” value read?
Answer: Its value is -6.99%.

Question: With `CC1NCCOC1c1ccccc1` (stereo not given) as the molecule, how does the “activity change, negative = inhibition” value read?
Answer: The value was 9.48% [at 42.4 µM].

Question: For `CCOP(=S)(OCC)Oc1ccc(S(C)=O)cc1` (stereo not given), which “activity change, negative = inhibition” value is on record?
Answer: Its value is 5.59%.

Question: Which “activity change, negative = inhibition” value does the source give for `Nc1cc(Cl)ccc1O` here?
Answer: The value was 2.33%.

Question: For `CC(CCc1ccccc1)NC(C)C(O)c1ccc(O)cc1` (stereo not given), which “activity change, negative = inhibition” value is on record?
Answer: Its value is -5.53% [at 42.4 µM].

Question: Which “activity change, negative = inhibition” value does the source give for `ClCBr` here?
Answer: The value was 2.26%.

Question: Which “activity change, negative = inhibition” value does the source give for `CCOc1cc(Oc2ccc(C(F)(F)F)cc2Cl)ccc1[N+](=O)[O-]` here?
Answer: Its value is -9.41%.

Question: Which “activity change, negative = inhibition” value does the source give for `CC(C)CC#N` here?
Answer: Its value is 4.85%.

Question: For `O=c1[nH]c2cc(Cl)ccc2n1C1CCNCC1`, which “activity change, negative = inhibition” value is on record?
Answer: Its value is -0.418% [at 42.4 µM].

Question: For `CN(CCCC(O)c1cccnc1)N=O` (stereo not given), which “activity change, negative = inhibition” value is on record?
Answer: The value was -6.1%.

Question: Which “activity change, negative = inhibition” value does the source give for `Brc1ccccc1` here?
Answer: Its value is 8.15%.

Question: Which Potency does the source give for `S=C(SSC(=S)N1CCCCC1)N1CCCCC1` here?
Answer: The Potency was 1.68 µM (active).

Question: With `Cc1cc(=O)[nH]o1` as the molecule, how does the “activity change, negative = inhibition” value read?
Answer: The value was -0.524%.

Question: With `CC(O)CCl` (stereo not given) as the molecule, how does the “activity change, negative = inhibition” value read?
Answer: Its value is 2.07%.

Question: Which “activity change, negative = inhibition” value does the source give for `CC(C)CC(N(C)C)C1(c2ccc(Cl)cc2)CCC1` (stereo not given) here?
Answer: The value was 0.912% [at 42.4 µM].

Question: Which “activity change, negative = inhibition” value does the source give for `CCC1(c2ccccc2)C(=O)N(COC)C(=O)N(COC)C1=O` here?
Answer: The value was 0.157% [at 42.4 µM].

Question: With `CC(C)NCC(O)c1ccc(N)c(C#N)c1` (stereo not given) as the molecule, how does the “activity change, negative = inhibition” value read?
Answer: The value was 21.1% [at 42.4 µM].

Question: Which “activity change, negative = inhibition” value does the source give for `CC(C)(C)NCC(O)c1cc(Cl)c(N)c(C(F)(F)F)c1` (stereo not given) here?
Answer: Its value is 23.1% [at 42.4 µM].

Question: With `CN(C)C(=O)Nc1cccc(OC(=O)NC(C)(C)C)c1` as the molecule, how does the “activity change, negative = inhibition” value read?
Answer: Its value is -8.61%.
